Laboratory results reported in PubChem BioAssay AID652017 (The Scripps Research Institute Molecular Screening Center, 2013).
“And” between values parts separate entries of the source, which are not always exact repeats. Equal entries are not always repeated. Out of some 370,000 compounds screened, about 3,800 (1%) were called active. What follows is part of a selection rich in actives, with near analogues and random picks from the rest. Values without a mark were called inactive. Rule as the data show it: active = activation above about 7.8%; inactive = the rest.

experiment: SMARCA2 (BRM) function activators, primary screen, cell-based, luminescence, high throughput (AID 652017); conditions: MG213 cells, MMTV-luciferase reporter, dexamethasone, overnight; at 9.1 µM; active compounds read high;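 also: 0% = vehicle wells and 100% = reference activator wells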

In order of falling activation:
1. C[C@H]1CCC/C=C/C(=O)c2c(O)cc(O)cc2CC(=O)O1  6.88%
2. Cc1nc2cc(S(=O)(=O)C(F)(F)F)ccc2s1  5.28%
3. Cc1ccc(C2=C/C(=C\c3cccnc3)C(=O)O2)cc1  5.23%
4. COC(=O)[C@]12C[C@H](CC(=O)NCc3ccccc3)C(=O)N(Cc3ccccc3)C1=C[C@H](COCc1ccccc1)O[C@@H]2C  2.84%
5. Cn1c(SCC(=O)Nc2cccc(NC(=O)c3cccs3)c2)nnc1-c1ccncc1  2.18%
6. Cc1ccc(Cn2cc(CN3[C@@H](CC(C)C)COc4ccc(Cl)cc4S3(=O)=O)nn2)cc1  0.91%
7. O=C1NC[C@@H](CCCCN2CCN(CCc3ccc(O)cc3)C(=O)C2=O)N(CC2CCCCC2)C1=O  0.65%
8. CC(CCN1CCC(C(O)(c2ccccc2)c2ccccc2)CC1)Oc1ccc(C(F)(F)F)cc1 (stereo unspecified)  0.64%
9. Cc1ccc(C)c(NC(=O)CCS(=O)(=O)c2ccccc2)c1  0.55%
10. Cc1nc2ccccc2n1CC(=O)N/N=C/c1cccs1  0.43%
11. O=C(C=CC(=O)Nc1ccc(F)cc1F)Nc1ccc(F)cc1F  0.37%
12. COc1ccccc1OCCNC(=O)CCNC(=O)c1ccccc1Cl  0.37%
13. O=C(C(=O)N1CCc2ccccc2C1)c1c[nH]c2ccccc12  0.35%
14. Nc1ccc2c(c1)C(=Cc1cccnc1)c1ccccc1-2  0.27%
15. O=C(c1ccncc1)N1CC[C@H]2[C@H](CCCN2Cc2ccc(F)cc2)C1  0.1%
16. Cc1ccc(-n2c(SCC(=O)Nc3ccc(S(=O)(=O)Nc4nccs4)cc3)nnc2-c2ccncc2)cc1  -0.03%
17. Cc1ccc(F)c(NC(=O)CCOc2ccccc2C)c1  -0.21%
18. CCOC(=O)c1sc(/N=C/Nc2nc(C)c(C(=O)OCC)s2)nc1C  -0.22%
19. CCn1c(SCC(C)=O)nc2sc3c(c2c1=O)CCCC3  -0.23%
20. Cn1c(=O)c2c(nc(N/N=C/c3cccs3)n2Cc2ccc(Br)cc2)n(C)c1=O  -0.25%
21. COC(=O)C[C@H]1CC[C@H]2[C@H](COc3ccc(NC(=O)C4CC4)cc3C(=O)N2C)O1  -0.29%
22. O=C(Cn1ncc2c3ccccc3n(Cc3ccccc3)c2c1=O)NCc1ccccn1  -0.48%
23. COc1cccc(C(=O)NNS(=O)(=O)c2ccc(F)cc2)c1  -0.53%
24. C[C@H](NC(=O)c1ccccc1Cl)C(=O)OCCOc1cccc(Cl)c1  -0.67%
25. O=C(O)Cn1c(Cc2ccccc2)nc2ccccc21  -0.68%
26. C=CCN1C(=O)[C@@H](CC(=O)NCC2CCCCC2)[C@]2(C(=O)OC)CCCCC=C12  -0.86%
27. COc1ccc(N(CC(=O)Nc2ccc(C)cc2C)S(=O)(=O)c2ccccc2[N+](=O)[O-])c(OC)c1  -0.94%
28. Cc1cc(-c2nc(C)c(-c3nnc(SCC(=O)Nc4ccccc4)n3C)s2)no1  -1.01%
29. Cc1ccc(/C=N/NC(=O)C(NC(=O)c2ccccc2)c2n[nH]c(=O)c3ccccc23)cc1 (stereo unspecified)  -1.07%
30. Cc1cccc(C)c1NC(=O)c1ccc(CN2CCc3ccccc3C2)cc1  -1.14%
31. Cc1ccc(C(=O)Nc2nc(N)n(-c3ccccc3)n2)cc1  -1.21%
32. CCCCCCN1CCS(=O)(=O)N(Cc2ccc(C(F)(F)F)cc2)C(C(=O)OC)C1 (stereo unspecified)  -1.27%
33. C=CCN1[C@@H](Cc2ccccc2)COc2cccc(N3CCSCC3)c2S1(=O)=O  -1.33%
34. CC1(C)O[C@@H]2CC3C4C[C@H](F)C5=CC(=O)C=CC5(C)C4C(O)CC3(C)[C@]2(C(=O)CO)O1 (stereo partly specified)  -1.35%
35. COc1ccc(Cn2ccc3ccc(-c4ccc5ccn(Cc6ccccc6C)c5c4)cc32)cc1  -1.41%
36. CCCCNC(=O)C[C@H]1C(=O)N(Cc2ccc(OC)cc2)C2=CCCC[C@@]21C(=O)OCC  -1.43%
37. COC(=O)Cc1ccc(OC(=O)C2CCN(S(=O)(=O)c3ccc(OC)c(OC)c3)CC2)cc1  -1.69%
38. Cc1ccc(Cn2cc(COC(=O)N(C)Cc3ccccc3)nn2)cc1  -1.94%
39. COCCOC1CCN(C(=O)c2ccc(OC)c(OC3CCN(C(C)C)CC3)c2)CC1  -1.95%
40. COc1cccc(C(=O)Nc2nnc(S(=O)(=O)N3CCOCC3)s2)c1  -2.26%
41. Cc1cccc(OC(C)C(=O)N2CCc3ccccc3C2)c1 (stereo unspecified)  -2.36%
42. O=C(CSc1nc2ccccc2s1)N=Nc1c(O)[nH]c2ccccc12  -2.44%
43. Cc1ccc(S(=O)(=O)N(CC(=O)Nc2cccc([N+](=O)[O-])c2)Cc2ccc(Cl)cc2)cc1  -2.5%
44. CCOC(=O)c1c(NC(=S)SC)sc(C(=O)N2CCc3ccccc3C2)c1C  -2.6%
45. COC(=O)C[C@@H]1CC[C@@H]2[C@@H](COc3ccc(NC(=O)Nc4ccc(F)c(F)c4)cc3C(=O)N2C)O1  -2.75%
46. COC(=O)c1ccccc1-n1cc(COC(=O)NCCc2ccccc2)nn1  -2.76%
47. O=C(CSc1nc2sc3c(c2c(=O)n1-c1ccccc1)CCCC3)NN=Cc1ccc(OCc2ccccc2)cc1  -2.96%
48. O=C1CCC2(CCC(c3ccc(Cl)cc3)CC2)N1CCO (stereo unspecified)  -3.07%
49. COC(=O)C[C@@H]1CC[C@@H]2[C@H](COc3ccc(NC(=O)c4cccc(F)c4)cc3C(=O)N2C)O1  -3.28%
50. CCOC(=O)c1cc2cc(-c3c(C(=O)OCC)oc4cc(O)cc(O)c4c3=O)ccc2o1  -3.39%
51. CCCCNC(=O)C[C@H]1C[C@@]2(C(=O)OC)C(=C[C@H](COCc3ccccc3)O[C@@H]2C)N(Cc2ccc(Cl)cc2Cl)C1=O  -3.4%
52. Cc1ccc(-c2nc(CSCC(=O)NC3CCN(Cc4ccccc4)CC3)c(C)o2)cc1  -3.96%
53. CC(C)Cc1nnc(NC(=O)CCC(=O)Nc2ccc3cn[nH]c3c2)s1  -4%
54. O=C(CSc1nc2ccccc2n1Cc1ccccc1Cl)N/N=C\c1c[nH]c2ccccc12  -4.04%
55. CCOc1ccc(-n2c(SCC(=O)Nc3cc(C)c(NC(=O)c4ccccc4)cc3OC)nnc2-c2cccs2)cc1  -4.31%
56. Cc1cc(NC(=O)CSCc2nc(-c3cccc(Cl)c3)oc2C)no1  -4.35%
57. Cc1cc(=O)[nH]c(SCC(=O)Nc2ccc(F)cc2F)n1  -4.89%
58. O=S1(=O)c2c(cccc2N2CCCCC2)O[C@H](COCc2ccccc2)CN1C1CC1  -5.02%
59. COC(=O)[C@]12CCCCC=C1N(Cc1ccco1)C(=O)[C@H](CC(=O)NCC1CCCCC1)C2  -5.18%
60. C=C(C)C#CC(Cc1ccccc1)NCC1CC1 (stereo unspecified)  -5.21%
61. Cc1ccc(-c2nc(C3CCCN(S(=O)(=O)c4ccc(Br)s4)C3)no2)cc1 (stereo unspecified)  -5.3%
62. CCCCCCCCNS(=O)(=O)/C=C/c1cc(C)ccc1CNC(=O)OC(C)(C)C  -5.6%
63. C=CCN1C(=O)[C@@H](CC(=O)NCCCCc2ccccc2)[C@]2(C(=O)OCC)CCCCC/C=C/12  -5.79%
64. COC(=O)[C@]1(C#N)CC(=O)N(CC2CCCCC2)[C@@H]1c1ccccc1  -6.17%
65. Cc1ccc(Cn2cc(CN3[C@@H](C)COc4cc(Br)ccc4S3(=O)=O)nn2)cc1  -6.23%
66. CCc1nc2c(OCCOc3ccccc3)cccn2c1N(C)C(=O)c1ccc(OC)cc1  -6.52%
67. O=C(CSc1nnc(-c2ccccc2)n1Cc1ccco1)Nc1ccccc1-c1ccccc1  -7.03%

With `COc1ccc(C)cc1S(=O)(=O)N(CC(=O)Nc1cccc([N+](=O)[O-])c1)c1ccc(C)cc1` the activation was 9.29% (active).
In the case of `Cc1ccccc1C1=N/C(=C/c2cccnc2)C(=O)O1`, the activation is reported as 10.3% (active).
With `Cc1cccc(-n2c(O)c(C=Nc3ccccc3N)c(=O)[nH]c2=O)c1` the activation was 9.92% (active).
For `O=S(=O)(Cc1ccccc1)c1nc2ccccc2n1Cc1ccccn1`, the activation was 7.86% (active).
In the case of `Cc1nc(-c2nnc(SCC(=O)Nc3cc(C(F)(F)F)cc(C(F)(F)F)c3)n2C)cs1`, the activation is reported as 8.28% (active).
In the case of `COc1cccc(C(=O)Nc2nc3ccc(S(C)(=O)=O)cc3s2)c1`, the activation is reported as 8.68% (active).
For `C=CC(=O)OCCOCCOCCOCCOC(=O)C=C`, the activation was 13.1% (active).
With `Cc1ccc(F)c(NC(=O)CCc2ccccc2)c1` the activation was 11.3% (active).
For `COC(=O)c1sc(-c2ccc(C(C)(C)C)cc2)cc1NC(=O)/C=C/C(=O)O`, the activation was 9.14% (active).
With `CC(=O)c1sc(N)nc1C` the activation was -0.52% and -1.75%.
In the case of `CC(=O)c1sc(N/N=C\c2ccc(C)cc2)nc1C`, the activation is reported as 13.4% (active).
In the case of `CC(=O)c1sc(NC(=O)c2ccc(C)cc2)nc1C`, the activation is reported as 9.69% (active).
With `CN(C)c1nc(=Nc2cccc(Cl)c2)ss1` the activation was 10.5% (active).
For `Cc1ccsc1-c1nc(CSCC(=O)NCCN2CCCC2)c(C)o1`, the activation was 8.31% (active).
In the case of `CC(C)Cc1nnc(NC(=O)CCNC(=O)c2ccccc2Cl)s1`, the activation is reported as 9.18% (active).
In the case of `Cc1cc(-n2cnc(-c3cn(C)nc3C)n2)no1`, the activation is reported as 8.03% (active).
In the case of `CCc1ccc(NC(=O)N2CCc3ccccc3C2)cc1`, the activation is reported as 7.91% (active).
For `O=C(Nc1cccc([N+](=O)[O-])c1)N1CCc2ccccc2C1`, the activation was 12.9% (active).
With `Cc1n[nH]c(=O)nc1N/N=C/c1cccs1` the activation was 9.22% (active).
